Experimental data: PubChem BioAssay AID1159580 (chemical genetic matrix, 2015)
Values joined by “and” are separate entries in the source; they are usually repeats but may differ in a detail not shown here. Equal values may be shown once. Out of some 5,500 compounds screened, about 2,000 (36%) were called active. Roughly 18% stayed inconclusive and do not appear here. Rule as the data show it: active = normalized growth mostly below about 0.91 (no sharp cut-off); inconclusive = no clear call, values can overlap the other calls; inactive = mostly above about 0.92. Some of the results follow.

Assay: chemical genetic growth profiling, strain panel (AID 1159580);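 also: tested at 20 µM; growth read once vehicle control cultures reached saturation at 30 °C; 1 = growth at the plate median or of vehicle wells; lower values mean less growth of the strain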
Details: S. cerevisiae deletion strains, growth OD

Measured: normalized growth

CCCCN(CCCC)CCCOC(=O)c1ccc(N)cc1
inactive: locus YAL013W, strain DEP1, stronger effect = lower value 1 | locus YAL021C, strain ccr4, stronger effect = lower value 0.992 | locus YAL026C, strain drs2, stronger effect = lower value 0.991 | locus YAL030W, strain snc1, stronger effect = lower value 0.996 | locus YBL061C, strain skt5, stronger effect = lower value 0.986 | locus YBR009C, strain hhf1, stronger effect = lower value 0.998 | locus YBR021W, strain FUR4, stronger effect = lower value 1.07 | locus YBR023C, strain chs3, stronger effect = lower value 0.99 | locus YBR171W, strain sec66, stronger effect = lower value 0.986 | locus YBR229C, strain ROT2, stronger effect = lower value 0.998 | locus YBR231C, strain swc5, stronger effect = lower value 1 | locus YBR279W, strain paf1, stronger effect = lower value 0.994 | locus YCL011C, strain gbp2, stronger effect = lower value 0.985 | locus YCL016C, strain dcc1, stronger effect = lower value 0.99 | locus YCL029C, strain bik1, stronger effect = lower value 0.982 | locus YCL061C, strain MRC1, stronger effect = lower value 0.987 | locus YCL069W, strain vba3, stronger effect = lower value 0.991 | locus YCR088W, strain abp1, stronger effect = lower value 0.985 | locus YDL005C, strain med2, stronger effect = lower value 0.994 | locus YDL035C, strain GPR1, stronger effect = lower value 0.998 | locus YDL040C, strain nat1, stronger effect = lower value 0.99 | locus YDL074C, strain BRE1, stronger effect = lower value 0.977 | locus YDL101C, strain DUN1, stronger effect = lower value 0.979 | locus YDL134C, strain PPH21, stronger effect = lower value 1 | locus YDL185W, strain tfp1, stronger effect = lower value 0.968 | locus YDL192W, strain arf1, stronger effect = lower value 0.994 | locus YDR001C, strain nth1, stronger effect = lower value 0.992 | locus YDR069C, strain doa4, stronger effect = lower value 0.99 | locus YDR101C, strain arx1, stronger effect = lower value 0.986 | locus YDR137W, strain rgp1, stronger effect = lower value 0.879 | locus YDR150W, strain NUM1, stronger effect = lower value 0.995 | locus YDR159W, strain sac3, stronger effect = lower value 0.989 | locus YDR162C, strain NBP2, stronger effect = lower value 0.984 | locus YDR195W, strain ref2 0.99 | locus YDR297W, strain sur2, stronger effect = lower value 0.993 | locus YDR318W, strain mcm21, stronger effect = lower value 0.992 | locus YDR334W, strain swr1, stronger effect = lower value 0.983 | locus YDR335W, strain msn5, stronger effect = lower value 0.989 | locus YDR388W, stronger effect = lower value 0.989 | locus YDR392W, strain spt3, stronger effect = lower value 0.983 | locus YDR502C, strain sam2, stronger effect = lower value 1.01 | locus YEL003W, strain gim4, stronger effect = lower value 0.986 | locus YEL037C, strain rad23, stronger effect = lower value 0.991 | locus YEL061C, strain CIN8 (second series), stronger effect = lower value 0.981 | locus YEL061C, strain CIN8, stronger effect = lower value 0.998 | locus YER015W, strain faa2, stronger effect = lower value 0.991 | locus YER016W, strain bim1, stronger effect = lower value 0.991 | locus YER110C, stronger effect = lower value 0.989 | locus YER111C, strain swi4, stronger effect = lower value 1 | locus YER155C, strain BEM2 (second series), stronger effect = lower value 0.984 | locus YER155C, strain BEM2, stronger effect = lower value 1 | locus YER167W, strain BCK2, stronger effect = lower value 0.995 | locus YFR010W, strain ubp6, stronger effect = lower value 0.99 | locus YGL078C, strain dbp3, stronger effect = lower value 0.992 | locus YGL086W, strain mad1, stronger effect = lower value 0.994 | locus YGL167C, strain pmr1, stronger effect = lower value 0.991 | locus YGL173C, strain kem1, stronger effect = lower value 0.983 | locus YGL227W, strain vid30, stronger effect = lower value 0.983 | locus YGL240W, strain doc1, stronger effect = lower value 1 | locus YGL248W, strain PDE1, stronger effect = lower value 1 | locus YGL253W, strain hxk2, stronger effect = lower value 0.991 | locus YGR078C, strain PAC10, stronger effect = lower value 0.97 | locus YGR135W, strain pre9, stronger effect = lower value 0.994 | locus YGR229C, strain SMI1, stronger effect = lower value 0.961 | locus YGR252W, strain gcn5, stronger effect = lower value 1.16 | locus YHR013C, strain ard1, stronger effect = lower value 0.961 | locus YHR027C, strain rpn1, stronger effect = lower value 0.991 | locus YHR030C, strain SLT2, stronger effect = lower value 0.965 | locus YHR079C, strain IRE1 (second series), stronger effect = lower value 0.977 | locus YHR079C, strain IRE1, stronger effect = lower value 0.973 | locus YHR094C, strain hxt1, stronger effect = lower value 0.985 | locus YHR129C, strain ARP1, stronger effect = lower value 0.989 | locus YHR142W, strain chs7, stronger effect = lower value 0.992 | locus YHR200W, strain rpn10, stronger effect = lower value 0.996 | locus YIL066C, strain RNR3, stronger effect = lower value 0.991 | locus YIL073C, strain SPO22, stronger effect = lower value 0.937 | locus YIL125W, strain kgd1, stronger effect = lower value 0.987 | locus YIR030C, strain dcg1, stronger effect = lower value 0.997 | locus YJL092W, strain hpr5, stronger effect = lower value 0.986 | locus YJL095W, strain BCK1 (second series), stronger effect = lower value 0.993 | locus YJL095W, strain BCK1, stronger effect = lower value 0.967 and 0.982 | locus YJL115W, strain asf1, stronger effect = lower value 0.993 | locus YJL129C, strain trk1, stronger effect = lower value 1 | locus YJL134W, strain LCB3, stronger effect = lower value 0.993 | locus YJL154C, strain vps35, stronger effect = lower value 0.987 | locus YJL164C, strain tpk1, stronger effect = lower value 0.964 | locus YJL166W, strain qcr8, stronger effect = lower value 0.996 | locus YJL168C, strain set2, stronger effect = lower value 0.988 | locus YJL187C, strain SWE1 (second series), stronger effect = lower value 0.962 | locus YJL187C, strain SWE1, stronger effect = lower value 0.992 | locus YJR043C, strain POL32, stronger effect = lower value 0.993 | locus YJR066W, strain TOR1, stronger effect = lower value 0.95
